B1: il10ra_site1_normal_mot_HHH_b2_02053_af2_000000006_0001_3_19_H_._HHH_b1_07461_0001_0000100009_0000001_0_af2pred_0001 (protein)
chain: SSSSSASEEVRKLLREALELLDKGNPEEAEELVEEAVRIAEENNNPVLLFVAEFLLKDIRGSSSS
B2: il10ra_site1_normal_mot_HHH_b2_00837_af2_000000287_0001_40_54_H_._HHH_b2_01069_af2_0001_0000200019_0000002_0 (protein)
chain: SSSSDEEERIKKLIEEVEELLEEGDPEEALELLFEATHFALELGNAELLREIWELVRSLKSSSSS
B3: il10ra_site1_normal_mot_HHH_b2_02386_000000054_0001_1_20_H_._HHH_b2_05043_0001_0000400073_0000003_0 (protein)
chain: SSSSTDESYELLREAIEEVIRLYKEGNPEEAEKVVEEVARRLEELGNPLAARQLENLLRLLSSSS
B4: il10ra_site1_normal_mot_HHH_b1_04771_000000013_0001_40_56_H_._HHH_b2_04957_af2_0001_0000100002_0000001_1 (protein)
chain: SSSSSEEVEEAVELSTKAFRLALRGNDEEAEEVLKEALKIAEEGNDPRIREVVEDLLQALSSSSS
B5: il10ra_site1_normal_mot_HHH_b1_01879_000000050_0001_1_18_H_._HHH_b1_00727_af2_0001_0000600044_0000002_0_af2pred_0001 (protein)
chain: SSSSSEEVLRLLLEALKLIRRGDLEEAEEVLKEMERLAEELNDEQARRAVEVLKRLLEELGSSSS
B6: il10ra_site1_sap_19_mot_HHH_b2_00335_000000038_0001_43_57_H_._HHH_b1_03234_0001_0000400063_0000002_0_0001 (protein)
chain: SSSSEAVKRVAELLREASKLQNDGNPEEAERVAEEALEVAEEGNNPLLEWQARFLLHRIRNSSSS
B7: il10ra_site1_normal_mot_HHH_b1_02708_af2_000000019_0001_23_39_H_._e0a7e7c149437fae01dc270677924e9f_0001_1_0001_0000100001_0000001_0 (protein)
chain: SLEEEVTELVRELGLPPMVESAVRSFVLAKELGDEEYLKIAEHFLEAQARRDPNVEEVLRFLRER
B8: il10ra_site1_normal_mot_HHH_b2_04646_000000019_0001_1_20_H_._HHH_b2_05789_af2_0001_0000400029_0000001_0 (protein)
chain: SSSSSDEEEAREEAERLLEEAEQIEDRHEVARLLYRASRLAAEGQDDELARRLVKLFARLSSSSS
B9: il10ra_site1_normal_mot_HHH_b2_00475_000000107_0001_44_57_H_._HHH_b2_01638_af2_0001_0000900052_0000002_0 (protein)
chain: SSSSEAEQRVAELLFRALRLLYEGNPEEAKEVVEEARRLAEENNDEELEEYVRILKHFIESHSSS
B10: il10ra_site1_normal_mot_8756ee2cf497b5429c717dfc0c0bcfd6_0001_000000186_0001_1_13_H_._HHH_b2_00335_af2_0001_0000300021_0000001_0_af2pred_0001 (protein)
chain: SSSSSDRLRELLELLRRIIELSRDGDPEEARKLIEEAQELAEELNDEVAKAILEFLEEHVNSSSS
B11: il10ra_site1_normal_mot_HHH_b1_00999_000000080_0001_41_55_H_._HHH_b1_02031_af2_0001_0000100001_0000001_0 (protein)
chain: SSSSSDEEEEEVERLLEEAEKIPDPRERNEILLEALHIALELGDEELLQLVWKVVKELGSSSSSS
B12: il10ra_site1_normal_mot_HHH_b1_05326_000000242_0001_1_20_H_._HHH_b1_05311_0001_0000100004_0000001_0 (protein)
chain: SSSSSSDEALELSRRAFKAALHGNPEEARELLEEALELAEERGDERLARIIQDLLKVLSSSSSSS
B13: il10ra_site1_sap_12_mot_HHH_b1_06789_af2_000000041_0001_1_20_H_._HHH_b2_05839_af2_0001_0000300031_0000002_0_0001 (protein)
chain: SSSSSDEEEIEELLREIKELLENNDRERALELIQEALRVIFQHSDEEALRELFELVRKLGSSSSS
B14: il10ra_site1_sap_22_mot_HHH_b2_03220_af2_000000223_0001_23_40_H_._HHH_b1_01542_0001_0000500044_0000001_0_0001_af2pred_0001 (protein)
chain: SSSSSEEEVEELERRIEELLEEGNRHEAAALILRLFALAHELRDPEVEEEARRLAQLAANSSSSS
B15: il10ra_site1_normal_mot_HHH_b2_06857_af2_000000179_0001_42_54_H_._HHH_b1_05676_af2_0001_0000100011_0000001_0 (protein)
chain: SSSSDETEEVVELLRRAAELHSDGDHEEARRLLEEAQELAEELGNELLRYQIEFAERSLDSSSSS
B16: il10ra_site1_sap_25_mot_HHH_b1_01879_000000050_0001_1_18_H_._HHH_b1_08444_0001_0000100004_0000001_0_0001 (protein)
chain: SSSSSTQELYELSRKAMELLRNGNPEEAEKLLEEALELAEEEGNWAAIVALRYILRAIRRSSSSS
B17: il10ra_site1_sap_17_mot_HEEHE_1605_000000211_0001_40_56_H_._9e622f7d73aa0ff91040b48e8c7f7504_0001_1_af2_0001_0000600013_0000002_0_0001 (protein)
chain: SSSSSDANHEALELVLEAMHAMLRGDREEAERLLEEALELAREGNNERLAKQIEILLENASSSSS
B18: il10ra_site1_normal_mot_HHH_b1_04065_000000255_0001_41_56_H_._HHH_b1_07236_0001_0000100003_0000001_1 (protein)
chain: SSSSDEEYRREVEELLEEAEQIEDPHERAEVLARALRRAYEGRDPELFRLVDRVAIELYFSSSSS
B19: il10ra_site1_sap_21_mot_HHH_b2_06979_000000158_0001_42_57_H_._HHH_b1_00540_af2_0001_0000100003_0000001_0_0001 (protein)
chain: SSSTLTERIYKLSEKALELLKQGDTEEAEEVVEEAIELAEEAGSRVLAHVLEFLLEAIKRRSSSS

Not all results are given here. No count for the full screen is at hand. Values without a mark were called inactive.

The target of the test is il10ra, Q13651. As to the kind of experiment: yeast display titration.
Sequence of il10ra, Q13651 (Q13651 whole entry): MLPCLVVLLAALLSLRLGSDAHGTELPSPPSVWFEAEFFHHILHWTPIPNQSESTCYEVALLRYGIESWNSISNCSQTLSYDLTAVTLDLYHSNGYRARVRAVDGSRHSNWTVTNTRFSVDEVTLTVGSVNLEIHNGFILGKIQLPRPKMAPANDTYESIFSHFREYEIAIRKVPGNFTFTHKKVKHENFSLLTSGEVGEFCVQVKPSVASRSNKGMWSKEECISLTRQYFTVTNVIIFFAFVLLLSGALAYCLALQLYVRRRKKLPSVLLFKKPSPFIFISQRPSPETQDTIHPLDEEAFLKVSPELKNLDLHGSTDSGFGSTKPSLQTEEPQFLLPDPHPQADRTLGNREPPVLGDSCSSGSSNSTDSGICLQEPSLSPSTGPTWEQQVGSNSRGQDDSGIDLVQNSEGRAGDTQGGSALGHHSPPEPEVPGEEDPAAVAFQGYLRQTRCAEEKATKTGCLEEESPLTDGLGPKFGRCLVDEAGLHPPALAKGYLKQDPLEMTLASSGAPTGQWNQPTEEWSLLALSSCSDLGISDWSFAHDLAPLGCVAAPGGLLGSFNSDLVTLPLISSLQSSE
As for B1, the “apparent Kd” value is “no binding seen”.

As to B2, the “apparent Kd” value is “no binding seen”.

As to B3, the “apparent Kd” value is “no binding seen”.

For the molecule B4, the “apparent Kd” value is “no binding seen”.

Regarding B5, the “apparent Kd” value is “no binding seen”.

Turning to B6, the “apparent Kd” value was “no binding seen”.

For B7, the “apparent Kd” value was “no binding seen”.

For the molecule B8, the “apparent Kd” value was “no binding seen”.

For the molecule B9, the “apparent Kd” value was “no binding seen”.

Consider B10, for which the “apparent Kd” value was “no binding seen”.

Take B11: the “apparent Kd” value was “no binding seen”.

For the molecule B12, the “apparent Kd” value was “no binding seen”.

For B13, the “apparent Kd” value was “no binding seen”.

B14: the “apparent Kd” value is “no binding seen”.

On to B15, for which the “apparent Kd” value is “no binding seen”.

Take B16: the “apparent Kd” value is “no binding seen”.

On to B17, for which the “apparent Kd” value is “no binding seen”.

As for B18, the “apparent Kd” value was “no binding seen”.

For the molecule B19, the “apparent Kd” value is “no binding seen”.

For the origin of these results see publication PMC10163288.
